From PubChem BioAssay (EPA / NIEHS) come the findings set out here.

Activity calls are given as the source filed them. How the source made its calls: active means hit-call score of the fitted dose curve at least 0.9, where 1 is the maximum; inactive means score below 0.9.

Read-out in test [1]: Cyclin Dependent Kinase Inhibitor 1A (CDKN1A), CDKN1A (gene 1026)
The experiment in a line: LTEA_HepaRG_CDKN1A: Life Technologies and Expression Analysis (LTEA) Assay for Cyclin Dependent Kinase Inhibitor 1A (CDKN1A) using HepaRG (AID 2283450). Particulars: mRNA level, 48 h; actives raise or lower the signal. Summed up:
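Read-out is CDKN1A mRNA by TaqMan qRT-PCR, normalized to three housekeeping genes and fitted in both directions against the DMSO baseline. Human HepaRG cells were treated 48 h with test chemicals up to 100 uM in half-log steps, 0.5% DMSO.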

Read-out in test [2]: Cyclin D1 (CCND1), CCND1 (gene 595)
In words: LTEA_HepaRG_CCND1: Life Technologies and Expression Analysis (LTEA) Assay for Cyclin D1 (CCND1) using HepaRG (AID 2283451). Particulars: mRNA level, 48 h; actives raise or lower the signal. In short, it runs like this:
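HepaRG plated 48 h, medium switched to serum-free induction medium, chemicals added in duplicate (top 100 uM, half-log steps, 0.5% DMSO) for 48 h, cells lysed, RNA measured by TaqMan qRT-PCR.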

Read-out in test [3]: flavin-containing dimethylaniline monooxygenases 3 (FMO3), FMO3 (gene 2328)
In words: LTEA_HepaRG_FMO3: Life Technologies and Expression Analysis (LTEA) Assay for flavin-containing dimethylaniline monooxygenases 3 (FMO3) using HepaRG (AID 2283453). The note with it: mRNA level, 48 h; actives raise or lower the signal. Summed up: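 FMO3 transcript quantified by TaqMan qRT-PCR against three housekeeping genes after 48 h chemical exposure of HepaRG cells. Eight-point half-log series, top 100 uM, 0.5% DMSO vehicle; phenobarbital 1mM induction control; up- or down-regulation fitted.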

Read-out in test [4]: Cytochrome P450 (CYP1A1), CYP1A1 (gene 1543)
In words: LTEA_HepaRG_CYP1A1: Life Technologies and Expression Analysis (LTEA) Assay for Cytochrome P450 (CYP1A1) using HepaRG (AID 2283454). Particulars: mRNA level, 48 h; actives raise or lower the signal. Summed up:
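HepaRG, 48 h post-plating switched to serum-free induction medium; 8-pt conc-response (top 100 uM, half-log, 0.5% DMSO), duplicates, 48 h. Lysis in RLT, TaqMan qRT-PCR for CYP1A1; gain or loss vs DMSO.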

Read-out in test [5]: CFLAR gene, CFLAR (gene 8837)
In words: LTEA_HepaRG_CFLAR: Life Technologies and Expression Analysis (LTEA) Assay for CFLAR gene using HepaRG (AID 2283455). Particulars: mRNA level, 48 h; actives raise or lower the signal. Summed up:
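Transcript level by qRT-PCR (normalized to ACTB, GAPDH and POLR2A) after 48 h chemical exposure of HepaRG cells, top concentration 100 uM with half-log steps, 0.5% DMSO vehicle, duplicates; fitted bidirectionally against DMSO baseline.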

Read-out in test [6]: growth arrest and DNA damage 45 (GADD45A), GADD45A (gene 1647)
In words: LTEA_HepaRG_GADD45A: Life Technologies and Expression Analysis (LTEA) Assay for growth arrest and DNA damage 45 (GADD45A) using HepaRG (AID 2283458). The note with it: mRNA level, 48 h; actives raise or lower the signal. Summed up:
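Transcript induction or loss, quantified by TaqMan qRT-PCR against three housekeeping genes, is the read-out. HepaRG cells received chemicals for 48 h across eight half-log concentrations from 100 uM in 0.5% DMSO; gain and loss fitted relative to DMSO.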

Read-out in test [7]: Forkhead box O3 (FOXO3), FOXO3 (gene 2309)
The experiment in a line: LTEA_HepaRG_FOXO3: Life Technologies and Expression Analysis (LTEA) Assay for Forkhead box O3 (FOXO3) using HepaRG (AID 2283459). Particulars: mRNA level, 48 h; actives raise or lower the signal. Summed up:
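FOXO3 transcript measured by qRT-PCR (normalized to ACTB, GAPDH, POLR2A) after 48 h exposure of HepaRG cells in serum-free induction medium. Duplicates, eight half-log concentrations up to 100 uM, 0.5% DMSO; gain or loss fitted against DMSO.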

Read-out in test [8]: growth arrest and DNA damage 45 (GADD45B), GADD45B (gene 4616)
In words: LTEA_HepaRG_GADD45B: Life Technologies and Expression Analysis (LTEA) Assay for growth arrest and DNA damage 45 (GADD45B) using HepaRG (AID 2283461). The note with it: mRNA level, 48 h; actives raise or lower the signal. Summed up:
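HepaRG, ~100,000 cells/well, 48 h plating; serum-free induction medium; cpd 100 uM top, half-log x8, 0.5% DMSO, duplicate, 48 h; lysis in RLT, RNA isolation, qRT-PCR; norm ACTB/GAPDH/POLR2A; bidirectional fit vs DMSO.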

Read-out in test [9]: ABC Transporter (ABCC3), ABCC3 (gene 8714)
In words: LTEA_HepaRG_ABCC3: Life Technologies and Expression Analysis (LTEA) Assay for ABC Transporter (ABCC3) using HepaRG (AID 2283462). The note with it: mRNA level, 48 h; actives raise or lower the signal. In short, it runs like this: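 Human HepaRG, 48 h dosing, 8-pt half-log series from 100 uM, 0.5% DMSO vehicle, duplicates. ABCC3 mRNA by TaqMan qRT-PCR, housekeeping-normalized; bidirectional curve fit vs DMSO.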

Read-out in test [10]: ABC Transporter (ABCB11), ABCB11 (gene 8647)
In words: LTEA_HepaRG_ABCB11: Life Technologies and Expression Analysis (LTEA) Assay for ABC Transporter (ABCB11) using HepaRG (AID 2283463). Particulars: mRNA level, 48 h; actives raise or lower the signal. Summed up:
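ABCB11 transcript levels quantified by TaqMan qRT-PCR against three housekeeping genes after 48 h chemical exposure of HepaRG cultures. Concentrations up to 100 uM in half-log steps, 0.5% DMSO vehicle; both induction and suppression scored.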

Read-out in test [11]: ABC Transporter (ABCC2), ABCC2 (gene 1244)
The experiment in a line: LTEA_HepaRG_ABCC2: Life Technologies and Expression Analysis (LTEA) Assay for ABC Transporter (ABCC2) using HepaRG (AID 2283464). Particulars: mRNA level, 48 h; actives raise or lower the signal. Summed up:
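HepaRG, 48 h post-plating; serum-free induction medium; cpd 8-pt, 100 uM top, half-log, 0.5% DMSO, duplicate, 48 h. Readout: ABCC2 mRNA by qRT-PCR, norm. ACTB/GAPDH/POLR2A. Bidirectional fit vs DMSO baseline.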

Read-out in test [12]: Broad substrate specificity ATP-binding cassette transporter ABCG2 (Homo sapiens) (UniProt Q9UNQ0)
The experiment in a line: LTEA_HepaRG_ABCG2: Life Technologies and Expression Analysis (LTEA) Assay for ABC Transporter (ABCG2) using HepaRG (AID 2283465). Particulars: mRNA level, 48 h; actives raise or lower the signal. In short, it runs like this: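 ABCG2 transcript was quantified by TaqMan qRT-PCR against three housekeeping genes in HepaRG cells. Cells were treated in duplicate for 48 h across an 8-point half-log series up to 100 uM, with 0.5% DMSO vehicle. Gain or loss versus DMSO was fit.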

Read-out in test [13]: Peroxisomal acyl-coenzyme A oxidase 1 (ACOX1) gene, ACOX1 (gene 51)
The experiment in a line: LTEA_HepaRG_ACOX1: Life Technologies and Expression Analysis (LTEA) Assay for Peroxisomal acyl-coenzyme A oxidase 1 (ACOX1) gene using HepaRG (AID 2283467). Particulars: mRNA level, 48 h; actives raise or lower the signal. Summed up: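 ACOX1 transcript levels were quantified by TaqMan qRT-PCR against three housekeeping genes after 48 h chemical exposure of differentiated human HepaRG cells. Exposure used eight half-log steps topping at 100 uM, 0.5% DMSO vehicle, in duplicate. Bidirectional curve fits were made relative to DMSO.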

Read-out in test [14]: Alkaline Phosphatase, Placental (ALPP) gene, ALPP (gene 250)
In words: LTEA_HepaRG_ALPP: Life Technologies and Expression Analysis (LTEA) Assay for Alkaline Phosphatase, Placental (ALPP) gene using HepaRG (AID 2283468). Particulars: mRNA level, 48 h; actives raise or lower the signal. In short, it runs like this: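 HepaRG, 48 h plating then 48 h dosing, serum-free induction medium, 0.5% DMSO. 8 conc, half-log, max 100 uM, duplicates. Endpoint: ALPP transcript by qRT-PCR, housekeeping-normalized; gain or loss fitted vs DMSO.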

Read-out in test [15]: Bcl-2 (BAD) gene, BAD (gene 572)
In words: LTEA_HepaRG_BAD: Life Technologies and Expression Analysis (LTEA) Assay for Bcl-2 (BAD) gene using HepaRG (AID 2283469). The note with it: mRNA level, 48 h; actives raise or lower the signal. Summed up: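 Read-out: qRT-PCR of BAD mRNA, normalized to three housekeeping genes. Human HepaRG cultures got 48 h chemical exposure in 0.5% DMSO, duplicate eight-point half-log series topping at 100 uM. Gain or loss of signal fitted versus DMSO vehicle.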

Read-out in test [16]: Forkhead box O1 (FOXO1), FOXO1 (gene 2308)
The experiment in a line: LTEA_HepaRG_FOXO1: Life Technologies and Expression Analysis (LTEA) Assay for Forkhead box O1 (FOXO1) using HepaRG (AID 2283456). The note with it: mRNA level, 48 h; actives raise or lower the signal. In short, it runs like this:
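FOXO1 transcript quantified by qRT-PCR after 48 h chemical exposure (top 100 uM, half-log steps, 0.5% DMSO) of HepaRG cells, housekeeping-normalized (ACTB/GAPDH/POLR2A). Changes fitted in both directions relative to vehicle.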

Test [17] in a line: CEETOX_H295R_TESTO: CeeTox H295R High-throughput Steroidogenesis Assay for Testosterone (TESTO) (AID 2283457). Particulars: actives raise or lower the signal. In short, it runs like this:
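H295R, passage ≤10, 48 h dosing; media extracted with MTBE → HPLC-MS/MS for testosterone; 7-pt standard curve sets LLOQ/ULOQ; bidirectional fit vs DMSO; MTT viability same wells.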

Read-out in test [18]: ATP-citrate lyase (ACLY), ACLY (gene 47)
The experiment in a line: LTEA_HepaRG_ACLY: Life Technologies and Expression Analysis (LTEA) Assay for ATP-citrate lyase (ACLY) using HepaRG (AID 2283466). The note with it: mRNA level, 48 h; actives raise or lower the signal. Summed up: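 ACLY mRNA quantified by qRT-PCR on Fluidigm arrays against three housekeeping genes, after 48 h chemical treatment of HepaRG cells (top concentration 100 uM, half-log steps, 0.5% DMSO vehicle). Up- or down-regulation fitted relative to DMSO.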

Read-out in test [19]: catalase (CAT), CAT (gene 847)
In words: LTEA_HepaRG_CAT: Life Technologies and Expression Analysis (LTEA) Assay for catalase (CAT) using HepaRG (AID 2283452). The note with it: mRNA level, 48 h; actives raise or lower the signal. Summed up: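 Expression of CAT was quantified by TaqMan qRT-PCR with ACTB/GAPDH/POLR2A normalization after 48 h chemical exposure of HepaRG. Eight-point half-log series, top 100 uM, in 0.5% DMSO; gain or loss fitted against vehicle.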

As usually defined, the AC50 is the concentration at which the activity in the assay is half-maximal.

Broad substrate specificity ATP-binding cassette transporter ABCG2 (Homo sapiens), sequence (Q9UNQ0 whole entry, looked up): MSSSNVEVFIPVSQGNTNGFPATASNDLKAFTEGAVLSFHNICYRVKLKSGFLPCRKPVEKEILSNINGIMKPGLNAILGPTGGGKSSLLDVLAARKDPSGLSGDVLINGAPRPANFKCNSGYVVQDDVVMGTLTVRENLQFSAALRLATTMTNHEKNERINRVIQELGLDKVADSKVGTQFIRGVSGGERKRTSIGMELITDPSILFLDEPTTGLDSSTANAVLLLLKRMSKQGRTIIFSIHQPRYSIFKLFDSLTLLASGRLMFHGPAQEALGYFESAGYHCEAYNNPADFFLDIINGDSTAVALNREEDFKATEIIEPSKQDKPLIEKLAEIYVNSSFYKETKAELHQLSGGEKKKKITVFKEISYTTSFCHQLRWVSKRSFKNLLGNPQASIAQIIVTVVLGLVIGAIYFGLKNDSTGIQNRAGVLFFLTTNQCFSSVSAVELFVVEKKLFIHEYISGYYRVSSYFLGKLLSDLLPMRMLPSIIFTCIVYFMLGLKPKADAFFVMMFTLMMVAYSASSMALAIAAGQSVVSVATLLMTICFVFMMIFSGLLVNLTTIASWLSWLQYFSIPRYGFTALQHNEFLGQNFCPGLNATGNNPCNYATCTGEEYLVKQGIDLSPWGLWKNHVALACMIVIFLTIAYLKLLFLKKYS

Take `CC1(C)CON(Cc2ccccc2Cl)C1=O`: the molecule was classed as inactive in test [1], in test [2], in [3], in [5], in test [6] and in test [7]. Further, the molecule was classed as inactive in test [8], in test [9], in test [10], in [12], in test [13] and in [14]. Further, the outcome in [15] was inactive. In addition, the AC50 in [4] is 50 µM (active); in test [11], 18.4 µM (active).

With `CCOc1cc(C(C)(C)C)ccc1C1COC(c2c(F)cccc2F)=N1` (stereo not drawn), the result in test [1], in [2], in test [3], in test [5], in test [16] and in test [17] was inactive. Moreover, the call in [6], in test [7], in test [9], in test [10], in [18] and in test [13] was inactive. In addition, the result in test [14] and in [15] was inactive. For the same molecule, the AC50 is 19.2 µM (active) in [4], 8.66 µM (active) in test [11] and 9.15 µM (active) in test [12].

For `CC1(C)C(C=C(Cl)Cl)C1C(=O)OC(C#N)c1cccc(Oc2ccccc2)c1` (stereo not drawn), the molecule was called inactive in [1], in test [2], in test [19], in [3], in test [5] and in test [6]. Also, the molecule was classed as inactive in test [7], in test [9], in test [10], in test [11], in [13] and in test [14]. In addition, in test [15], the outcome was inactive. Further, the concentration at half-maximal activity (AC50) in test [4] was 28.8 µM (active); in test [12] it was 10.8 µM (active).

As for `COP(=S)(OC)Oc1ccc([N+](=O)[O-])c(C)c1`, the call in test [1], in [2], in [19], in test [3], in [5] and in test [6] was inactive. Besides, the molecule was called inactive in test [7], in [8], in test [9], in test [10], in test [11] and in test [12]. The molecule was classed as inactive in [13], in test [14] and in [15]. For the same molecule, in test [4], the AC50 was 50 µM (active).
